Measurements as given in PubChem BioAssay AID1645887 (National Center for Advancing Translational Sciences (NCATS), 2021).
Out of some 16,000 compounds screened, about 40 (0.2%) were called active. Another 1% or so got no clear call; they are omitted. Calls follow the shape of the dose curve; as a rule, active = well fitted activation curve with a large enough effect; inconclusive = small, poorly fitted or top-dose-only effect, or another doubt; inactive = no such curve, though single readings can be large or run the other way. The full list was thinned out, with actives kept by preference. More than one record can exist for a structure, and the calls need not agree. Residues, ends and D or L forms follow the SMILES beside them.

Biological target: Rap guanine nucleotide exchange factor 4 (Homo sapiens) (UniProt Q8WZA2)
Sequence (Q8WZA2 whole entry, looked up): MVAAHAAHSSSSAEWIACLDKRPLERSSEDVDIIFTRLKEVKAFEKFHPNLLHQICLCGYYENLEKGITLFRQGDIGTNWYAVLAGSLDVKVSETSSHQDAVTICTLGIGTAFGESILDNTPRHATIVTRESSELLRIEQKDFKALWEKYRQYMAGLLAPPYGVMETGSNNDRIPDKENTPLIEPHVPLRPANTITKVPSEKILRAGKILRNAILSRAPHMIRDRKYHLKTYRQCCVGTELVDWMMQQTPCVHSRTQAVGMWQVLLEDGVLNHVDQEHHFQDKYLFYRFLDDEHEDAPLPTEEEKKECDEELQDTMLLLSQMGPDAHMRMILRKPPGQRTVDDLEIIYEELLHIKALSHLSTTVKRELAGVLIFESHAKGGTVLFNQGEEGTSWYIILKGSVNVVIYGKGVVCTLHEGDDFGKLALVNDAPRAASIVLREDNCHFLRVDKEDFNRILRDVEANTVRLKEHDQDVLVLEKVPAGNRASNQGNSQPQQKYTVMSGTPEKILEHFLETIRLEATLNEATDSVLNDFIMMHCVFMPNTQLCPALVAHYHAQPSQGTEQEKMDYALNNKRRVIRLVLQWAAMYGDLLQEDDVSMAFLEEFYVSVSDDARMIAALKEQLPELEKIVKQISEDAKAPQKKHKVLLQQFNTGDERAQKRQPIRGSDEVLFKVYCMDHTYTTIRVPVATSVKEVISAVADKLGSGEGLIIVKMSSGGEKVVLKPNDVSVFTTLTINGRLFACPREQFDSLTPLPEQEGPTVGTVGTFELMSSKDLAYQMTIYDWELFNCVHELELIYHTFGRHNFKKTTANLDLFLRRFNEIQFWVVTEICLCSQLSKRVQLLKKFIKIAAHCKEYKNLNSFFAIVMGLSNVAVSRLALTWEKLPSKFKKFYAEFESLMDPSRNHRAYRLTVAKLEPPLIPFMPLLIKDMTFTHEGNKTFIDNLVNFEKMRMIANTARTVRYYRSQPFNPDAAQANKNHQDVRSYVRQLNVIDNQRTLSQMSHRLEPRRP
Test: Validation qHTS for agonist of cAMP-regulated guanine nucleotide exchange factor 4 (EPAC2);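 as to activation: exchange makes BODIPY-GDP fluorescence drop when released from Rap1B; series mostly up to about 150 µM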
Settings: EPAC2 Rap1B BODIPY-GDP exchange, fluorescence; activation: hits give high values
From the text: Principle Investigator: Xiaodong Cheng Ph.D.
The University of Texas Medical Branch, […], TX
In multi-cellular eukaryotic organisms, the effects of cAMP are transduced by two ubiquitously-expressed intracellular cAMP receptors, the classic protein kinase A/cAMP-dependent protein kinase (PKA/cAPK) and the more recently discovered exchange protein directly activated by cAMP/cAMP-regulated guanine nucleotide exchange factor (EPAC/cAMP-GEF). Both PKA and EPAC are ubiquitously expressed in all tissues, and an increase in intracellular cAMP levels will lead to the activation of both PKA and EPAC. Therefore, careful dissections of the individual role and relative contribution of EPAC and PKA within the overall cAMP signaling in various model systems are critical for further elucidating the mechanism of cAMP signaling. To date no EPAC-specific antagonists and agonist, as well as isoform-specific agonists have been reported, and developing EPAC-specific pharmacological probes to determine the physiological functions that EPAC play in the overall cAMP-mediated signaling remains a major challenge within the research field. Furthermore, identified regulators of EPAC may lead to new mechanism-based therapeutic strategies specifically targeting the EPAC / cAMP-signaling components as EPAC has been implicated to play important roles in major human pathological conditions such as diabetes, heart disease, and cancer.
This qHTS will be used to screen the Molecular Libraries Small Molecule Repository (MLSMR) as a concentration-titration series using the NCGC unique quantitative screening (qHTS) platform to find activators for EPAC1. In addition, this assay will also be used as a counterscreen for the EPAC2 qHTS. This fluorescent based assay is developed and validated for EPAC1 that measures exchange using EPAC effector Rap1 complex with BODIPY-GDP, a GDP analog with a tethered fluorophores. Activators are identified by monitoring the change in fluorescence signal as the exchanged free BODIPY-GDP has a reduced fluorescence compared to Rap1-bound BODIPY-GDP. Increase in signal (activation) is the desired outcome for the EPAC1 agonist while no activity in this assay is desired for the EPAC2 agonist counterscreen.
[1] de Rooij, J., Zwartkruis, F. J., Verheijen, M. H., Cool, R. H., Nijman, S. M., Wittinghofer, A., and Bos, J.L. (1998) Nature 396, 474-477.
Briefly, three uL of reagents (100 nM EPAC2, 250 nM RAP1B-BODIPY-GDP, 50 uM GDP) were dispensed into a 1536-well Greiner black solid-bottom medium binding assay plate. Controls and test compounds (23 nL) were transferred to the plate via a Kalypsys pin tool equipped with a 1536-pin array. The plates were centrifuged at 1,000 rpm for 15 seconds followed by 5 minute incubation at room temperature. The assay plates were read at 5 minute intervals for 30 minutes in the ViewLux plate reader using 480nm excitation and 540nm emission filters. The results were normalized to the agonist positive control of 6.5 mM cAMP.
% is scaled to controls: 0 for no effect and ±100 for the full control effect; potency is read from the fitted curve at half-maximal effect.

Row | Structure (SMILES) | activation | Potency
1 | CN1CCCC(CNC(=O)c2cnn(-c3ncc4c(n3)-c3ccccc3CC4)c2C2CC2)C1 (centres undefined) | -10.8% (inactive) | 
2 | O=C(Nc1ccc(C(F)(F)F)cc1[N+](=O)[O-])O[C@H]1[C@H](Cc2ccccc2)NS(=O)(=O)[C@H]2C[C@@H]3C=C[C@]12O3 | -19.6% (inactive) | 
3 | Cc1cnc2ccccc2c1/C=C/c1ccc(N(C)C)cc1 | 20.8% (inactive) | 
4 | O=c1c(-c2ccc(F)cc2)nc2cnc(Oc3cccc(Cl)c3)nc2n1C[C@H]1CCCO1 | 10.2% (inactive) | 
5 | C[n+]1c2cc(N)ccc2cc2ccc(N)cc21 (tested in a mixture with another compound) |  | 22.4 µM (active)
6 | Cc1ccc(N)cc1O | 2.89% (inactive) | 
7 | c1ccc2nc3ccccc3cc2c1 | -8.02% (inactive) | 
8 | COc1cc2c(cc1OC)C(=O)N(C)CC2 | -9.91% (inactive) | 
9 | N#CCCn1c(=O)c(-c2cccs2)nc2cnc(Nc3ccccc3)nc21 | -2.03% (inactive) | 
10 | COc1ccccc1/C=C\C(=O)OC[C@@H]1CCCN2CCCC[C@H]12 | -21.1% (inactive) | 
11 | COCCn1c(=O)c(C)nc2cnc(OC)nc21 | -6.26% (inactive) | 
12 | Cc1cnc(-n2ncc(C(=O)NCc3ccccn3)c2C2CC2)nc1-c1cccs1 | -5.87% (inactive) | 
13 | O=C(O)c1cccc(/C=C2/C[C@@H]3[C@@H](/C=C/[C@@H](O)C4CCCCC4)[C@H](O)C[C@@H]3O2)c1 | 15.9% (inactive) | 
14 | C=C1CCC(OC(C)=O)/C(C)=C/CC2[C@H]1CC2(C)C (some centres undefined) | -15.7% (inactive) | 
15 | O=C(CNC(=O)c1cccnc1)c1ccc(F)cc1 | -17.4% (inactive) | 
16 | O=c1c(-c2ccc(F)c(F)c2)nc2cncnc2n1Cc1ccccc1 | -20.1% (inactive) | 
17 | COCC(=O)N1CCC2(CC1)CN(c1cccc(-c3ccccc3)c1)C2 | -17% (inactive) | 
18 | Cc1oc(-c2ccccc2NC(=O)c2ccccc2)nc1CNC(=O)C1CC(=O)OC12CCCCC2 (centres undefined) | -5.24% (inactive) | 
19 | N#CC[C@H](Cc1ccccc1)N1CC[C@@H](NC(=O)OCc2ccccc2)CCC1=O | -28.7% (inactive) | 
20 | N[C@@H](Cn1cc(I)c(=O)n(Cc2ccc(C(=O)O)cc2)c1=O)C(=O)O | 2.18% (inactive) | 
21 | C[C@@H]1CN(Cc2ccc3c(c2)CN(Cc2cccc4c2OCO4)CCO3)C[C@H](C)O1 | -2.91% (inactive) | 
22 | NC(=S)c1ccc[n+]([C@@H]2O[C@@H](COP(=O)([O-])OP(=O)(O)OC[C@H]3O[C@@H](n4cnc5c(N)ncnc54)[C@H](OP(=O)(O)O)[C@@H]3O)C(O)C2O)c1 (some centres undefined) | -34.4% (inactive) | 
23 | CCCCCCC[n+]1ccc(/C=C/c2c(C)[nH]c3ccccc23)c2ccccc21 | -18.3% (inactive) | 
24 | CCCCCCC[n+]1ccc(/C=C/c2c(C)[nH]c3ccccc23)cc1 |  | 25.1 µM (active)
25 | CC(C)CC(NC(=O)CN)C(=O)NC(Cc1ccccc1)C(=O)O (stereo not drawn) (H-Gly-Leu-Phe-OH; configuration not given here) | -3.33% (inactive) | 
26 | O=C(c1cn(C2CCCN(Cc3cc(Cl)ccc3O)C2)nn1)N1CCCCC1 (centres undefined) | -0.543% (inactive) | 

Row | Structure (SMILES) | activation | Potency
27 | COc1ccc(N2C(=O)[C@@H]3C[C@H]2CN3Cc2ccc3nccnc3c2)cc1Cl | -3.06% (inactive) | 
28 | COC(=O)C1CCN(Cc2ccc3c(c2)CN(C(=O)c2ccc(-n4cnnn4)cc2)CCO3)CC1 | -3.06% (inactive) | 
29 | COc1cccc(Cn2c(=O)c(-c3ccc(F)cc3)nc3cnc(N4CCNCC4)nc32)c1 | 12.8% (inactive) | 
30 | COc1ccccc1-c1ccnc(-n2ncc(C(=O)NCc3cccnc3)c2C)n1 | 8.95% (inactive) | 
31 | CC[C@@H]1[C@H]2CCCC(=O)N3CC[C@@H](C[C@H]1O)[C@@H]23 | -8.94% (inactive) | 
32 | CC(=O)Nc1ccc(S[C@@H](CCN2CC[C@H](C(C)(C)C)CCC2=O)c2ccccc2)cc1 | -31.2% (inactive) | 
33 | CC1(C)CCC2=C(O1)c1ccccc1C(=O)C2=O | 17.8% (inactive) | 70.8 µM (active)
34 | Cc1nc(NCc2c(F)cccc2F)sc1-c1ccn(CCN2CCOCC2)n1 | -13.4% (inactive) | 
35 | O=C(C[N+]12CCCc3cccc(c31)CCC2)c1ccccc1 | -2.28% (inactive) | 
36 | CC(=O)N[C@@H]1C(O[C@H]2O[C@H](C(=O)O)C(O)[C@H](O)[C@H]2O)[C@H](O)[C@@H](CO)O[C@H]1O[C@@H]1C(C(=O)O)O[C@@H](O[C@H]2[C@H](O)[C@@H](CO)OC(O)[C@@H]2NC(C)=O)[C@H](O)[C@H]1O (some centres undefined) | -11.1% (inactive) | 
37 | CC[C@H]1OC(=O)[C@H](C)[C@@H](O[C@H]2C[C@@](C)(OC)[C@@H](O)[C@H](C)O2)[C@H](C)[C@@H](O[C@@H]2O[C@H](C)C[C@H](N(C)C)[C@H]2O)[C@](C)(O)C[C@H](C)C(=NOCOCCOC)[C@H](C)[C@@H](O)[C@]1(C)O | -4.72% (inactive) | 
38 | CC1(S(=O)(=O)O)CC(=O)c2ccccc2C1=O (centres undefined) | 3.25% (inactive) | 
39 | COc1cccc2c1C(=O)c1c(O)c3c(c(O)c1C2=O)C[C@@](O)(C(=O)CO)C[C@@H]3O[C@H]1C[C@H](N)[C@H](O)[C@H](C)O1 | -17.2% (inactive) | 
40 | FC(F)(F)C(Cl)Br (centres undefined) | -29.1% (inactive) | 
41 | OCC1OC(n2cnc3c(Cl)nc(Cl)nc32)C(O)C1O (centres undefined) | -15.7% (inactive) | 
42 | COc1cccc(CNC(=O)c2c(OC)cc(=O)n3c2CCN(C(=O)c2csc(C)n2)CC3)c1 | 1.41% (inactive) | 
43 | Cc1c(C(=O)NCCCc2ccncc2)cnn1-c1nccc(-c2ccccc2F)n1 | -21.1% (inactive) | 
44 | Nc1ccc2cc3ccc(N)cc3nc2c1 |  | 89.1 µM (active)
45 | C=C1Cc2c(Cl)cc3[nH]c4c5c3c2[C@@]2(O)[C@@H]1C[C@@H]2C(C)(C)O[C@H]5[C@@H]1CC[C@@]2(O)[C@@]35O[C@@H]3[C@@H](O)[C@@H](C(=O)O)O[C@H]5CC[C@]2(C)[C@@]41C | -9.97% (inactive) | 
46 | CCN(CC)CCCC(C)Nc1c2ccc(Cl)cc2nc2ccc(OC)cc12 (centres undefined) |  | 89.1 µM (active)
47 | COc1cccc(-c2nc(N3CCN(C)CC3)c3ccccc3n2)c1 | -6.1% (inactive) | 
48 | O=C(NCc1ccncc1)c1cnn(-c2nccc(-c3cccs3)n2)c1C1CC1 | -7.47% (inactive) | 
49 | CCn1c(C)nc2cc(NS(=O)(=O)c3ccccc3)cc(C(=O)N3C[C@@H](C)O[C@@H](C)C3)c21 | -0.794% (inactive) | 
50 | COc1cccc2c1C(=O)c1c(O)c3c(c(O)c1C2=O)C[C@@](O)(C(=O)CO)C[C@@H]3O[C@H]1C[C@H](N)[C@H](O[C@@H]2CCCCO2)[C@H](C)O1 | 1.58% (inactive) | 
51 | CC(=O)OC1CCC2(C)C3CC(=O)C4(C)C(CC5OC6(CCC(C)CO6)C(C)C54)C3CC[C@H]2C1 (some centres undefined) | -13.5% (inactive) | 
52 | C[C@]12CC[C@@H]3c4ccc(OC(=O)c5ccccc5)cc4CC[C@H]3[C@@H]1CC[C@@H]2O | -2.11% (inactive) | 

Row | Structure (SMILES) | activation | Potency
53 | CCCN1CCC(=O)N([C@H](CSc2ccccc2)c2ccccc2)CC1 | -10.4% (inactive) | 
54 | CC1CN(c2cc3c(cc2F)c(=O)c(C(=O)O)cn3-c2ccc(F)cc2F)CCN1 (centres undefined) | -22.2% (inactive) | 
55 | CN1CCN(c2ncc3nc(CCc4ccccc4)c(=O)n(Cc4cccs4)c3n2)CC1 | 14.9% (inactive) | 
56 | Cn1c(C(c2cc3ccccc3n2C)c2cc3ccccc3n2C)cc2ccccc21 | 11.4% (inactive) | 
57 | CN(C)c1ccc(/C=C/c2c3c(nc4ccccc24)CCCC3)cc1 |  | 44.7 µM (active)
58 | Cc1cc2nc3c(=O)[nH]c(=O)nc-3n(C[C@H](O)[C@H](O)[C@H](O)COP(=O)(O)OP(=O)(O)OC[C@H]3O[C@@H](n4cnc5c(N)ncnc54)[C@H](O)[C@@H]3O)c2cc1C |  | 89.1 µM (active)
59 | CCCCC(=O)OCC(=O)[C@]1(O)Cc2c(O)c3c(c(O)c2[C@@H](O[C@H]2C[C@H](NC(=O)C(F)(F)F)[C@H](O)[C@H](C)O2)C1)C(=O)c1c(OC)cccc1C3=O | -1% (inactive) | 
60 | COc1ccc(-c2nc3cnc(OC)nc3n(C[C@H]3CCCO3)c2=O)cc1 | -6.48% (inactive) | 
61 | CC(C)NC(=O)[C@@H]1C[C@@H](Sc2ccccn2)CN1C1CCN(C)CC1 | -0.85% (inactive) | 
62 | COc1ccc(C(=O)N2CCC3(CC2)c2ccccc2[C@@H](NC(=O)c2ccccn2)[C@@H]3OC)c(O)c1 | 3.44% (inactive) | 
63 | COc1ccc(C(=O)C[n+]2cccc3cccc(O)c32)cc1 | -13.2% (inactive) | 
64 | COC(=O)C1C(O)CC[C@H]2CN3CCc4c([nH]c5ccccc45)C3C[C@H]12 (some centres undefined) | 2.5% (inactive) | 
65 | COc1cc(CN2CCOc3ccc(C(O)c4cccnc4)cc3C2)cc(OC)c1 (centres undefined) | -13.6% (inactive) | 
66 | COc1ccccc1CNc1ccnc(-c2ccoc2)n1 | -10.4% (inactive) | 
67 | Cc1cc(CC(=O)O)c(C)n1-c1ccc(Cl)cc1 | -0.347% (inactive) | 
68 | CSc1nnc(CNC(=O)c2c(-c3ccccc3)noc2C)n1-c1ccc(F)cc1 | -0.342% (inactive) | 
69 | Cc1cnc(CNc2cc(-c3ccc(N(C)C)cc3)ncn2)cn1 | -19.7% (inactive) | 
70 | COc1cc(N)c(N)cc1OC | -7.59% (inactive) | 
71 | O=C(O)CCC(=O)OC[C@@H](NC(=O)C(Cl)Cl)C(O)c1ccc([N+](=O)[O-])cc1 (some centres undefined) | -9.09% (inactive) | 
72 | Nc1ccc2nc[nH]c2c1 | -7.36% (inactive) | 
73 | C=C[C@@H]1c2cc(C)ccc2N(S(=O)(=O)c2ccc(C)cc2)[C@H](c2ccc(OC(C)=O)cc2)C1(C#N)C#N | -9.82% (inactive) | 
74 | COCc1ccc(CN2CCOc3c(O)cc(-c4cc(C)c5ccc(F)cc5n4)cc3C2)o1 | 8.6% (inactive) | 
75 | CC(=O)Oc1ccc2c(c1)CCC1C2CC[C@]2(C)C(OC(C)=O)CCC12 (some centres undefined) | -1.9% (inactive) | 
76 | OC(CN1CCCCC1)c1cc(-c2ccccc2)on1 (centres undefined) | 8.32% (inactive) | 
77 | CC(=O)c1ccc(F)c(-c2cc(C)cc3c2OC(CNC(=O)C[C@@H]2C[C@@H](C)NC(=S)N2)C3)c1 (some centres undefined) | -13.4% (inactive) | 
78 | CN(C)C(=O)c1ccc(-c2nc(N3CCOCC3)c3ccccc3n2)cc1 | -5.48% (inactive) | 
